Assay results reported in the supplement of paper PMC10646978.
± gives the standard deviation.

Assays:
Settings in all cases: modulator concentration 10 µM
[1] = system: RAW-Dual (murine macrophage reporter line); experiment: NF-kB reporter (SEAP) activity fold change vs agonist alone; higher = enhanced NF-kB activity
Summary of the method: (§1)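 In 384-well plates holding 50 000 RAW-Dual murine macrophage reporter cells per well, compound at 10 μM final was pre-incubated for 1 hour at 37 °C, after which a PRR agonist was added overnight. Supernatant SEAP read with QUANTI-Blue at 620 nm absorbance reported NF-κB, and Lucia luciferase read with QUANTI-Luc luminescence reported IRF. Fold change values come from dividing each reporter signal by the mean of agonist-only control wells on the same plate, averaged over replicate plates with propagated errors.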

[2] = system: RAW-Dual (murine macrophage reporter line); experiment: IRF reporter (Lucia luciferase) activity fold change vs agonist alone; higher = enhanced IRF activity
Summary of the method: as §1

[3] = system: RAW-Dual (murine macrophage reporter line); experiment: viability score (confluency relative to resting cells, overnight) (fraction); higher = more viable, active = viable (0.7 or more)
Summary of the method: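 RAW-Dual macrophages in 384-well plates were treated overnight with compound at 10 μM final. IncuCyte imaging recorded confluency, and IncuCyte software built two confluency masks across every imaged well. The viability score expresses confluency relative to resting cells and was judged against a cutoff, which a compound met only if both masks exceeded 70% of resting cells.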

[4] = agonist: CpG ODN 1826 0.5 ug/mL

| Structure (SMILES) | NF-kB reporter [1, 4] | NF-kB reporter ([1]; agonist: LPS 0.1 ug/mL) | NF-kB reporter ([1]; agonist: MPLA […]) | IRF reporter ([2]; agonist: 3'3'-cGAMP 10 ug/mL) | IRF reporter ([2]; agonist: LPS 0.1 ug/mL) | IRF reporter ([2]; agonist: MPLA […]) | viability score [3] |
| --- | --- | --- | --- | --- | --- | --- | --- |
| COc1cc2nccc(Oc3ccc(NC(=O)Nc4cc(C)on4)c(Cl)c3)c2cc1OC | 0.178 ± 0.022 | 0.66 ± 0.062 | 0.639 ± 0.057 | 0.626 ± 0.028 | 0.938 ± 0.066 | 1.02 ± 0.1 | 1 (active) |
| COc1ccc2ccccc2c1C=C1SC(=S)N(CC(=O)O)C1=O | 1.05 ± 0.081 | 1 ± 0.12 | 1 ± 0.099 | 0.988 ± 0.053 | 1.34 ± 0.27 | 1.52 ± 0.4 | 1.04 (active) |
| CC(C)c1ccccc1NC(=O)C1COCC(=O)N1Cc1ccccc1 (centres undefined) | 0.983 ± 0.063 | 0.996 ± 0.15 | 1.08 ± 0.058 | 0.985 ± 0.074 | 1.15 ± 0.26 | 1.29 ± 0.51 | 0.979 (active) |
| COc1ccc2c(c1)c(CC(=O)OCC(=O)O)c(C)n2C(=O)c1ccc(Cl)cc1 | 0.844 ± 0.16 | 1.06 ± 0.33 | 0.835 ± 0.053 | 0.938 ± 0.029 | 1.15 ± 0.25 | 1.07 ± 0.11 | 0.985 (active) |
| O=[N+]([O-])c1ccc(N2CCOCC2)c(-c2nnn[nH]2)c1 | 0.98 ± 0.25 | 1.05 ± 0.11 | 0.918 ± 0.085 | 0.938 ± 0.045 | 1.11 ± 0.14 | 1.29 ± 0.17 | 0.996 (active) |
| CCOc1ccc(C(=O)NCc2cccnc2)cc1Br | 1.23 ± 0.07 | 1.06 ± 0.14 | 1.04 ± 0.036 | 0.911 ± 0.058 | 0.934 ± 0.14 | 1.08 ± 0.26 | 0.999 (active) |
| NCC1OC(OC2C(CO)OC(OC3C(O)C(N)CC(N)C3OC3OC(CN)C(O)C(O)C3N)C2O)C(N)C(O)C1O.O=S(=O)(O)O (centres undefined) | 1.21 ± 0.096 | 1.01 ± 0.074 | 1.13 ± 0.12 | 0.993 ± 0.031 | 1.22 ± 0.12 | 1.29 ± 0.18 | 1.02 (active) |
| COc1ccc(C2N3CC4(C)CN2CC(C)(C3)C4O)cc1 (centres undefined) | 0.816 ± 0.067 | 0.949 ± 0.046 | 0.966 ± 0.1 | 0.995 ± 0.055 | 1.49 ± 0.086 | 1.66 ± 0.15 | 1.01 (active) |
| CNC(=O)c1cc(Oc2ccc(NC(=O)Nc3ccc(Cl)c(C(F)(F)F)c3)cc2)ccn1.Cc1ccc(S(=O)(=O)O)cc1 | 0.448 ± 0.038 | 0.8 ± 0.048 | 0.791 ± 0.072 | 0.246 ± 0.019 | 0.575 ± 0.047 | 0.513 ± 0.069 | 1.01 (active) |
| CN1CCN2c3ncccc3Cc3ccccc3C2C1 (centres undefined) | 0.912 ± 0.17 | 1.07 ± 0.22 | 1.71 ± 0.85 | 0.861 ± 0.036 | 1.42 ± 0.3 | 1.18 ± 0.21 | 0.998 (active) |
| COC(=O)C1=C(C#N)NC(C)=C(C(=O)OC(C)C)C1c1cccc([N+](=O)[O-])c1 (centres undefined) | 0.832 ± 0.041 | 1.01 ± 0.097 | 0.929 ± 0.04 | 0.978 ± 0.083 | 1.1 ± 0.068 | 1.19 ± 0.12 | 0.968 (active) |
| O=S(=O)(NCc1ccccn1)c1cccc(Cl)c1 | 0.918 ± 0.039 | 0.986 ± 0.12 | 1.06 ± 0.057 | 1.02 ± 0.061 | 1.32 ± 0.17 | 1.49 ± 0.46 | 0.986 (active) |
